Data reported in PubChem BioAssay (NCATS).
Results filed as inconclusive are left out. Activity calls are given as the source filed them. The call rests on the fitted dose curve.

Assay: Validation screen for inhibitors of Lassa infection (AID 463096)
Details: Lassa virus infection, cell-based; series mostly up to 46.1 µM; activity change, negative = inhibition: at the top concentration
On the % scale 0 is the no-effect control and ±100 the full control effect.

Structure (SMILES) | Potency | activity change, negative = inhibition
OCCN1CCN(CCCN2c3ccccc3C=Cc3ccccc32)CC1 | inactive | –
Cn1cnc2c1c(=O)[nH]c(=O)n2C | – | 3.6% (inactive)
O=C1CC2(CCCC2)CC(=O)N1CCCCN1CCN(c2ncccn2)CC1 | – | 5.16% (inactive)
CCCN(CCC)C(=O)C(CCC(=O)O)NC(=O)c1ccccc1 (stereo not given) | – | 0.851% (inactive)
CC1=C(CC(=O)O)c2cc(F)ccc2/C1=C\c1ccc(S(C)=O)cc1 (stereo not given) | – | -14.5% (inactive)
Cc1cc(C(C)(C)C)c(O)c(C)c1CC1=NCCN1 | – | -18.3% (inactive)
N[C@@H](Cc1c[nH]c2ccc(O)cc12)C(=O)O | – | 12% (inactive)
CCCCCN(CCCCC)C(=O)C(CCC(=O)O)NC(=O)c1ccc(Cl)c(Cl)c1 (stereo not given) | – | -19% (inactive)
OC(CN1CCC(Cc2ccc(F)cc2)CC1)c1ccc(Cl)cc1 (stereo not given) | – | -44.7% (inactive)
COC(=O)C1=C(C)NC(C)=C(C(=O)OC)C1c1ccccc1[N+](=O)[O-] | – | -13.6% (inactive)
CN(C)CCOC(c1ccccc1)c1ccccc1 | – | -37.8% (inactive)
CC1=C(CC(=O)O)c2cc(F)ccc2/C1=C\c1ccc(S(C)(=O)=O)cc1 | – | 21.2% (inactive)
CCNC(=O)N1CCN(CCCC(c2ccc(F)cc2)c2ccc(F)cc2)CC1 | – | -4.65% (inactive)
COc1ccc(CCN(C)CCCC(C#N)(c2cc(OC)c(OC)c(OC)c2)C(C)C)cc1OC (stereo not given) | – | -4.33% (inactive)
CNC(=O)Oc1ccc2c(c1)[C@]1(C)CCN(C)[C@@H]1N2C | – | 20.9% (inactive)
c1ccc([C@H]2CN3CCSC3=N2)cc1 | – | 11.2% (inactive)
COc1ccc(CN(CCN(C)C)c2ccccn2)cc1 | – | 11.1% (inactive)
CCOC(=O)C1=C[C@]2(CC)CCCN3CCc4c(n1c1ccccc41)[C@@H]32 | – | -28.6% (inactive)

Structure (SMILES) | Potency | activity change, negative = inhibition
C=Cc1c(C)c2cc3[nH]c(cc4nc(cc5nc(cc1[nH]2)C(C)=C5CCC(=O)O)C(CCC(=O)O)=C4C)c(C)c3C=C | – | 8.55% (inactive)
CN(C)CCCN1c2ccccc2Sc2ccccc21 | – | -28.2% (inactive)
CN(C)C(=O)Oc1cccc([N+](C)(C)C)c1 | – | 9.45% (inactive)
CN1CCC(=C2c3ccccc3CC(=O)c3sccc32)CC1 | – | -29% (inactive)
OCc1cc(C(O)CNCCCCCCOCCCCc2ccccc2)ccc1O (stereo not given) | – | -44.5% (inactive)
Cc1ccc(N(CC2=NCCN2)c2cccc(O)c2)cc1 | – | -20.3% (inactive)
Cc1cc(C(C)(C)C)cc(C)c1CC1=NCCN1 | – | -37% (inactive)
Nc1c2c(nc3ccccc13)CCCC2O (stereo not given) | – | -11.4% (inactive)
O=C1N(c2ccccc2)c2ccccc2C1(Cc1ccncc1)Cc1ccncc1 | – | -4.48% (inactive)
C=CCc1ccccc1OCC(O)CNC(C)C (stereo not given) | – | 14.9% (inactive)
c1cc(CN2CCCCC2)cc(OCCCNc2nc3ccccc3s2)c1 | – | -47.7% (inactive)
CN(C)CC[C@@H](c1ccc(Cl)cc1)c1ccccn1 | – | 29.3% (inactive)
CCN(CC)CC(=O)Nc1c(C)cccc1C | – | 2.99% (inactive)
NS(=O)(=O)c1cc2c(cc1Cl)NC(C1CC3C=CC1C3)NS2(=O)=O (stereo not given) | – | 47.5% (inactive)
COc1ccc2c(c1)c(CC(=O)O)c(C)n2C(=O)c1ccc(Cl)cc1 | – | 24.6% (inactive)
CCOC(=O)C(C)(C)Oc1ccc(Cl)cc1 | – | 4.17% (inactive)
C#CCN(C)Cc1ccccc1 | – | 4.53% (inactive)
